{"source": "PubChem BioAssay (NCATS)", "note": "Where “and” joins values, the source holds several entries; their conditions need not be identical. Equal entries are not always repeated. Inconclusive results are not listed. Unmarked numbers belong to inactive results. Calls of active or inactive are those of the source. Unless noted, the call rests on the fitted dose curve; in most records, active means well fitted curve in the direction sought with a large enough effect; inconclusive means small, poorly fitted or top-dose-only effect, or another doubt; inactive means no such curve, though single readings can be large; an effect the other way counts as inactive or inconclusive. On the % scale 0 is the no-effect control and ±100 the full control effect; potency means the concentration at half of the fitted maximal effect."}
{"target": "Cytochrome P450 2C9 (Homo sapiens) (UniProt P11712)", "sequence (P11712 whole entry, looked up)": "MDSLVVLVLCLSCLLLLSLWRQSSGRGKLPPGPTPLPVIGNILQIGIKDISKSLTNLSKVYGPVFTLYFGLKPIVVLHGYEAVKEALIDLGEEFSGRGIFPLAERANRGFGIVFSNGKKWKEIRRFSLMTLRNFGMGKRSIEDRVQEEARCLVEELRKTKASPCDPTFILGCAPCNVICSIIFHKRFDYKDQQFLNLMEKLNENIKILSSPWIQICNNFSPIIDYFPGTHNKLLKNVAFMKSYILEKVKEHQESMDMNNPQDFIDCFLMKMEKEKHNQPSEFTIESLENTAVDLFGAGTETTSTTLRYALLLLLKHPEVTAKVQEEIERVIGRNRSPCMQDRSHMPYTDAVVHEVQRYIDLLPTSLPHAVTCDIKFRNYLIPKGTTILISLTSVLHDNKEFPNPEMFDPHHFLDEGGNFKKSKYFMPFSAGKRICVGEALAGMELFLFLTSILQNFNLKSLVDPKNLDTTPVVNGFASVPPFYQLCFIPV", "assay": "Cytochrome P450 family 2 subfamily C member 9 (CYP2C9) small molecule antagonists: luciferase biochemical (cell-free) qHTS assay (AID 1645842; active means well fitted curve in the direction sought with a large enough effect in the repeat runs; an effect the other way counts as inactive or inconclusive; further: nearly all actives have a fitted effect of over 55% in size)", "settings": "P450-Glo CYP2C9 enzyme assay, luciferin luminescence; series mostly up to 57.4 µM; activity change, negative = inhibition: at the top concentration", "procedure,_shortened": "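P450-Glo CYP2C9 system: proluciferin substrate with enzyme in mix containing 0.4% BSA, 10 min at room temperature, then NADPH regeneration solution added and incubated 1 h at 37C. Detection reagent stopped reaction; luminescence read after 20 min as RLU.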", "units": {"activity change, negative = inhibition": "%"}}
{"smiles": "Cc1cc(C)c(-n2cc(C)c3c(Cl)nc(C)nc32)c(C)c1", "Potency": "10.7 µM (active)"}
{"smiles": "O=C(NCCN1CCC(n2c(=O)[nH]c3ccccc32)CC1)c1ccc2ccccc2c1", "Potency": "7.56 µM (active)"}
{"smiles": "Cc1c(C(=O)NCc2cccnc2)nn(-c2ccc(Cl)cc2Cl)c1-c1ccc(Cl)cc1", "Potency": "5.35 µM (active)"}
{"smiles": "O=C(NCCCc1ccccc1)C1CCC(CNS(=O)(=O)c2cccc3nsnc23)CC1", "note": "(stereo not given)", "Potency": "9.52 µM (active)"}
{"smiles": "O=C(NCC1(c2nc(-c3ccccc3)cs2)CCOCC1)c1cccc(-c2noc(C(F)(F)F)n2)c1", "Potency": "3.01 µM (active)"}
{"smiles": "Cc1cccc(CC(=O)N2CCc3c2ccc(-c2cn(C)c4ncnc(N)c24)c3F)n1", "Potency": "10.7 µM (active)"}
{"smiles": "CCCCNc1ncc2c(-c3ccc(S(=O)(=O)N4CCOCC4)cc3)nn(C3CCC(O)CC3)c2n1", "note": "(stereo not given)", "Potency": "9.52 µM (active)"}
{"smiles": "CN1CCN(C2=Nc3ccccc3Nc3ccc(OS(=O)(=O)C(F)(F)F)cc32)CC1", "Potency": "10.7 µM (active)"}
{"smiles": "Cc1cc(C)cc(-c2cnc3cc(Cl)c(-c4cccc(O)c4)cc3c2OCCCN)c1", "Potency": "1.2 µM (active)"}
{"smiles": "CCn1c(-c2nonc2N)nc2c(C#CCO)ncc(OCCCN)c21", "activity change, negative = inhibition": -20.3}
{"smiles": "Cc1cc(C)nc(SCC(=O)Nc2ncc(Cc3cccc4ccccc34)s2)n1", "Potency": "10.7 µM (active)"}
{"smiles": "CCOC(=O)N1CCC(CN(Cc2ccc(Cl)cc2)Cc2ccc([N+](=O)[O-])s2)C1", "note": "(stereo not given)", "Potency": "4.25 µM (active)"}
{"smiles": "C[C@@H]1CCCN1CCc1cc2cc(-c3ccc(C#N)cc3)ccc2o1", "activity change, negative = inhibition": 2.5}
{"test_system": "not listed separately", "assay": "Primary qHTS for inhibitors of nuclear receptor binding SET domain protein 2 (NSD2) in an isogenic RCH-ACV NSD2 p.E1099K mutant (9B) (AID 1645876); further: nearly all actives have a fitted effect of over 70% in size", "settings": "RCH-ACV NSD2 E1099K (9B) viability, CellTiter-Glo, 72 h; series mostly up to 44.9 µM; activity change, negative = viability loss: at the top concentration"}
{"smiles": "O=C(c1ccc(OC(F)F)c(C#Cc2ccccn2)c1)N1Cc2cccnc2C1", "activity change, negative = viability loss": "-16.3%"}
{"smiles": "CC(=O)NC[C@H]1CN(c2ccc(N3CCSCC3)c(F)c2)C(=O)O1", "activity change, negative = viability loss": "-16.6%"}
{"smiles": "O=c1nc(-c2ccccn2)sc2ccccc12", "Potency": "4.59 µM (active)"}
{"smiles": "Cc1[nH]c2ccccc2c1CCNC(=O)c1cccs1", "activity change, negative = viability loss": "-10.4%"}
{"smiles": "Cc1cc(CS(=O)(=O)c2ccccc2)cc(OCc2ccc(CN3CCCC3CO)cc2)c1", "note": "(stereo not given)", "Potency": "14.5 µM (active)"}
{"smiles": "CC(C)S(=O)(=O)NC[C@H](C)c1ccc(-c2ccc(CCNS(C)(=O)=O)cc2)cc1", "Potency": "6.49 µM (active)"}
{"smiles": "Cc1ccc(NC(=O)N2CCN(c3nc(N)nc4sc(-c5cccnc5)nc34)CC2)cc1", "Potency": "0.258 µM (active)"}
{"smiles": "N#Cc1cc(C2=Nc3ccc(Br)cc3NC(=O)C2)ccn1", "activity change, negative = viability loss": "-23.5%"}
{"smiles": "COC(=O)c1cc(Br)cnc1N1CCC(NC2CCCCC2)C(O)C1", "note": "(stereo not given)", "activity change, negative = viability loss": "-14.5%"}
{"smiles": "O=C(NS(=O)(=O)c1ccc(Br)s1)c1ccc(Cl)cc1Cl", "Potency": "10.3 µM (active)"}
{"smiles": "CCN1CCN(Cc2ccc(NC(=O)c3ccc(C)c(Oc4ccnc5[nH]ccc45)c3)cc2C(F)(F)F)CC1", "Potency": "0.713 µM (active)"}
{"smiles": "Cc1cccc(C#Cc2cc(F)cc(C#N)c2)n1", "activity change, negative = viability loss": "-9.55%"}
{"smiles": "CN(C)CCn1cc(-c2ccc(F)cc2)c(-n2cccc2)n1", "activity change, negative = viability loss": "-13.3%"}
{"smiles": "c1cc(NC2CCNCC2)nc(-c2cnc3ccccn23)c1", "Potency": "1.15 µM (active)"}
{"smiles": "COc1cc(CCc2cc(NC(=O)c3ccc(N4CC(C)NC(C)C4)cc3)n[nH]2)cc(OC)c1", "note": "(stereo not given)", "Potency": "9.16 µM (active)"}
{"smiles": "N#Cc1cc(CN2CCC(Nc3ncnc4sc(Cl)cc34)CC2)ccc1F", "Potency": "14.5 µM (active)"}
{"smiles": "CC(C)(Cc1ccccc1)NCC(O)c1ccc(O)c(NS(C)(=O)=O)c1", "note": "(stereo not given)", "activity change, negative = viability loss": "-28.6%"}
{"smiles": "O=C(Nc1cccnn1)N1CCN(c2nccc(-c3ccc(F)c(F)c3)n2)CC1", "activity change, negative = viability loss": "-4.96% [at 91.9 µM]"}
{"smiles": "CCC(CC)Nc1nc(C)c(-c2ccc(OC(F)(F)F)cc2OC)nc1OC", "activity change, negative = viability loss": "-22.8%"}
{"smiles": "CC1=C(c2ccc(NC(=O)c3c(F)cccc3F)cc2)CN(c2nccs2)CC1", "activity change, negative = viability loss": "-22.2%"}
{"smiles": "CC(C)NCCCn1c(Sc2cc3c(cc2I)OCO3)nc2c(N)ncnc21", "Potency": "0.365 µM (active)"}
{"smiles": "CC(C)(Cc1nc(-c2ccc(O)cn2)no1)C(=O)NC1=C(C(=O)O)CCCC1", "activity change, negative = viability loss": "-23.4%"}
{"smiles": "C[C@H](CN(C)C)Oc1nc(Nc2cc3cccc(Cl)c3cn2)cnc1C#N", "Potency": "459 nM (active) and 934 nM (active)"}
{"smiles": "COc1ccncc1C(=O)NC(=O)Nc1ccc(-c2ccccc2)c(C(F)(F)F)c1", "activity change, negative = viability loss": "-24.8%"}
{"smiles": "Cc1nc2c(C(F)(F)F)cccc2nc1-c1ccc(-c2cccc(S(C)(=O)=O)c2)cc1", "activity change, negative = viability loss": "-29%"}
{"smiles": "CCN1C(C)(C)CC(Oc2ccc(C(=O)Nc3ccc(NC(=O)Nc4cc(C(C)(C)C)on4)cc3)nc2)CC1(C)C", "Potency": "4.11 µM (active)"}
{"test_system": "not listed separately", "assay": "Primary qHTS for inhibitors of nuclear receptor binding SET domain protein 2 (NSD2) in an RCH-ACV wild type WT cells (2C) (AID 1645877); further: nearly all actives have a fitted effect of over 70% in size", "settings": "RCH-ACV NSD2 WT (2C) viability, CellTiter-Glo, 72 h; series mostly up to 44.9 µM; activity change, negative = cell killing: at the top concentration"}
{"smiles": "Cc1cc(C)c(-n2cc(C)c3c(Cl)nc(C)nc32)c(C)c1", "activity change, negative = cell killing": "-24.3%"}
{"smiles": "O=C(c1ccc(OC(F)F)c(C#Cc2ccccn2)c1)N1Cc2cccnc2C1", "activity change, negative = cell killing": "-18.5%"}
{"smiles": "CC(=O)NC[C@H]1CN(c2ccc(N3CCSCC3)c(F)c2)C(=O)O1", "activity change, negative = cell killing": "-13.4%"}
{"smiles": "O=c1nc(-c2ccccn2)sc2ccccc12", "Potency": "1.63 µM (active)"}
{"smiles": "Cc1[nH]c2ccccc2c1CCNC(=O)c1cccs1", "activity change, negative = cell killing": "-7.77%"}
{"smiles": "O=C(NCCN1CCC(n2c(=O)[nH]c3ccccc32)CC1)c1ccc2ccccc2c1", "Potency": "16.3 µM (active)"}
{"smiles": "Cc1c(C(=O)NCc2cccnc2)nn(-c2ccc(Cl)cc2Cl)c1-c1ccc(Cl)cc1", "Potency": "20.5 µM (active)"}
{"smiles": "O=C(NCCCc1ccccc1)C1CCC(CNS(=O)(=O)c2cccc3nsnc23)CC1", "note": "(stereo not given)", "Potency": "11.5 µM (active)"}
{"smiles": "O=C(NCC1(c2nc(-c3ccccc3)cs2)CCOCC1)c1cccc(-c2noc(C(F)(F)F)n2)c1", "Potency": "25.8 µM (active)"}
{"smiles": "Cc1ccc(NC(=O)N2CCN(c3nc(N)nc4sc(-c5cccnc5)nc34)CC2)cc1", "Potency": "0.23 µM (active)"}
{"smiles": "Cc1cccc(CC(=O)N2CCc3c2ccc(-c2cn(C)c4ncnc(N)c24)c3F)n1", "Potency": "16.4 µM (active)"}
{"smiles": "CCCCNc1ncc2c(-c3ccc(S(=O)(=O)N4CCOCC4)cc3)nn(C3CCC(O)CC3)c2n1", "note": "(stereo not given)", "Potency": "1.03 µM (active)"}
{"smiles": "CN1CCN(C2=Nc3ccccc3Nc3ccc(OS(=O)(=O)C(F)(F)F)cc32)CC1", "Potency": "16.3 µM (active)"}
{"smiles": "O=C(NS(=O)(=O)c1ccc(Br)s1)c1ccc(Cl)cc1Cl", "Potency": "9.16 µM (active)"}
{"smiles": "Cc1cc(C)cc(-c2cnc3cc(Cl)c(-c4cccc(O)c4)cc3c2OCCCN)c1", "Potency": "16.3 µM (active)"}
{"smiles": "CCN1CCN(Cc2ccc(NC(=O)c3ccc(C)c(Oc4ccnc5[nH]ccc45)c3)cc2C(F)(F)F)CC1", "Potency": "0.713 µM (active)"}
{"smiles": "CN(C)CCn1cc(-c2ccc(F)cc2)c(-n2cccc2)n1", "activity change, negative = cell killing": "-14.3%"}
{"smiles": "c1cc(NC2CCNCC2)nc(-c2cnc3ccccn23)c1", "Potency": "1.45 µM (active)"}
{"smiles": "CCn1c(-c2nonc2N)nc2c(C#CCO)ncc(OCCCN)c21", "Potency": "5.78 µM (active)"}
{"smiles": "COc1cc(CCc2cc(NC(=O)c3ccc(N4CC(C)NC(C)C4)cc3)n[nH]2)cc(OC)c1", "note": "(stereo not given)", "Potency": "10.3 µM (active)"}
{"smiles": "Cc1cc(C)nc(SCC(=O)Nc2ncc(Cc3cccc4ccccc34)s2)n1", "activity change, negative = cell killing": "-24.2%"}
{"smiles": "N#Cc1cc(CN2CCC(Nc3ncnc4sc(Cl)cc34)CC2)ccc1F", "Potency": "20.5 µM (active)"}
{"smiles": "CCOC(=O)N1CCC(CN(Cc2ccc(Cl)cc2)Cc2ccc([N+](=O)[O-])s2)C1", "note": "(stereo not given)", "Potency": "20.5 µM (active)"}
{"smiles": "O=C(Nc1cccnn1)N1CCN(c2nccc(-c3ccc(F)c(F)c3)n2)CC1", "activity change, negative = cell killing": "-3.42% [at 91.9 µM]"}
{"smiles": "C[C@@H]1CCCN1CCc1cc2cc(-c3ccc(C#N)cc3)ccc2o1", "Potency": "20.5 µM (active)"}
{"smiles": "CCC(CC)Nc1nc(C)c(-c2ccc(OC(F)(F)F)cc2OC)nc1OC", "activity change, negative = cell killing": "-18.9%"}
{"smiles": "CC(C)NCCCn1c(Sc2cc3c(cc2I)OCO3)nc2c(N)ncnc21", "Potency": "0.325 µM (active)"}
{"smiles": "C[C@H](CN(C)C)Oc1nc(Nc2cc3cccc(Cl)c3cn2)cnc1C#N", "Potency": "409 nM (active) and 934 nM (active)"}
{"smiles": "COc1ccncc1C(=O)NC(=O)Nc1ccc(-c2ccccc2)c(C(F)(F)F)c1", "activity change, negative = cell killing": "-20%"}
{"smiles": "Cc1nc2c(C(F)(F)F)cccc2nc1-c1ccc(-c2cccc(S(C)(=O)=O)c2)cc1", "activity change, negative = cell killing": "-30.8%"}
{"smiles": "CCN1C(C)(C)CC(Oc2ccc(C(=O)Nc3ccc(NC(=O)Nc4cc(C(C)(C)C)on4)cc3)nc2)CC1(C)C", "Potency": "6.51 µM (active)"}
